In assay [1] the target is human Ephrin type-A Receptor 1 (EphA1), EPHA1 (gene 2041) (UniProt P21709). Briefly: NVS_ENZ_hEphA1: NovaScreen (NVS) Enzymatic Assay for human Ephrin type-A Receptor 1 (EphA1) (AID 2283158).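 Note: activity is signal loss versus DMSO meaning EphA1 kinase inhibition.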 The method in brief:
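Fluorescent substrate conversion, resolved by mobility-shift separation, measured 1 hour post-dosing using recombinant enzyme; signal loss relative to DMSO baseline. Single-concentration duplicates at 25 uM preceded singleton concentration series topping at 50 uM.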

The target of assay [2] is human Peripheral-type Benzodiazepine Receptor (PBR), TSPO (gene 706) (UniProt P30536). Briefly: NVS_MP_hPBR: NovaScreen (NVS) Membrane Protein Assay for human Peripheral-type Benzodiazepine Receptor (PBR) (AID 2283331).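 Note: hits reduce radioligand binding relative to DMSO baseline.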 The method in brief:
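Radioligand displacement on human colonic cell membranes, 1 h incubation; bound radioactivity by filtration and scintillation counting. Primary screen in duplicate at 25 uM single concentration, actives followed up in concentration series; loss of binding versus DMSO.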

Assay [3] has as its target rat Peripheral-type Benzodiazepine Receptor (PBR), Tspo (gene 24230) (UniProt P16257). Briefly: NVS_MP_rPBR: NovaScreen (NVS) Membrane Protein Assay for rat Peripheral-type Benzodiazepine Receptor (PBR) (AID 2283335). In a few lines: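 Rat kidney membranes; radioligand binding with displacement, filter-based scintillation counting, 1 h incubation. Primary screen in duplicate at 25 uM, actives followed in concentration series; loss of binding vs DMSO.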

Assay [4] in a line: CCTE_Deisenroth_5AR_NBTE_donor: CCTE's 5alpha-reductase NanoBRET Target Engagement Assay […], Deisenroth Lab (AID 2284319; active = hit-call score of the fitted dose curve at least 0.9, where 1 is the maximum; inactive = score below 0.9). The note with it: actives raise or lower the signal. In a few lines: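 HEK293T cells transiently expressing SRD5A2-NanoLuc, exposed 5 h to chemicals (8 points, 10 nM - 29.9 uM), with testosterone tracer for the final 2 h. Donor luminescence at 460 nm read after Nano-Glo substrate plus extracellular NanoLuc inhibitor; bidirectional fit versus DMSO.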
Background: BRET reads energy transfer from a luciferase to a nearby fluorophore.

The nature of assay [5]: CCTE_Deisenroth_5AR_NBTE_acceptor: CCTE's 5alpha-reductase NanoBRET Target Engagement Assay - Autofluorescence Screen, Deisenroth Lab (AID 2284321; active = hit-call score of the fitted dose curve at least 0.9, where 1 is the maximum; inactive = score below 0.9;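 note: compound fluorescence in the acceptor channel under 460 nm excitation flags autofluorescence artifacts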). Conditions: actives raise or lower the signal. In a few lines:
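Acceptor-channel fluorescence flags artifacts, with excitation fixed at 460 nm. Nominal 100 uM chemical samples were read in triplicate runs, and signal changes were fitted in both directions relative to DMSO.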

A further assay concerns SRD5A2 (gene 6716). Description: CCTE_Deisenroth_5AR_NBTE_ratio: CCTE's 5alpha-reductase NanoBRET Target Engagement Assay - Ratio, Deisenroth Lab (AID 2284322; active = hit-call score of the fitted dose curve at least 0.9, where 1 is the maximum; inactive = score below 0.9). Conditions: actives raise or lower the signal. In a few lines: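 HEK293T transiently expressing SRD5A2-NanoLuc; cells exposed to chemical (8-point, 10 nM - 29.9 uM) for 5 h total, testosterone tracer added for final 2 h. NanoBRET acceptor/donor ratio (650/460 nm), bidirectional fit vs DMSO.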

A short description of assay [6]: CCTE_Shafer_MEA_acute_per_network_burst_electrodes_number_mean: CCTE's Neural Acute Assay for Mean Number of Electrodes in a Network Burst, Shafer Lab (AID 2284021; active = hit-call score of the fitted dose curve at least 0.9, where 1 is the maximum; inactive = score below 0.9;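 note: curves fitted for decreases only so hits reduce electrodes per burst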). The method in brief:
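Percent change from baseline was computed as mean electrode count per network burst, comparing 40 min recordings before and during compound (0.03-40 uM) exposure. Cultures were rat cortical neurons at DIV 13 or 15, recorded on MEAs at 37 C with an adaptive 8x rms threshold.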

A short description of assay [7]: CCTE_Shafer_MEA_acute_network_burst_percentage: CCTE's Neural Acute Assay for Percentage of Network Bursts, Shafer Lab (AID 2284022; active = hit-call score of the fitted dose curve at least 0.9, where 1 is the maximum; inactive = score below 0.9;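 note: curves fitted for loss so actives lower network burst percentage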). The method in brief:
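Network burst percentage (spikes in network bursts divided by total spikes) recorded at 37 C over 40 min baseline and 40 min after compound, 0.03-40 uM, in rat cortical cultures at DIV 13 or 15. Analysed as percent change from baseline versus DMSO.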

Assay [8] is described as follows: CCTE_Shafer_MEA_acute_cross_correlation_HWHM: CCTE's Neural Acute Assay for Cross Correlation at Half Width at Half Maximum, Shafer Lab (AID 2284026; active = hit-call score of the fitted dose curve at least 0.9, where 1 is the maximum; inactive = score below 0.9;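 note: spontaneous network firing of rat primary cortical neurons on multiwell microelectrode arrays; hits are a decrease in cross-correlogram half width relative to DMSO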). In a few lines: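 Per-well percent change in cross-correlogram half width at half maximum, derived from 40-min recordings before and after compound (0.03-40 uM) at 37 C. Cultures were rat cortical neurons, DIV 13 or 15, with adaptive spike detection at 8x rms.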

Assay [9] can be described thus: CCTE_Shafer_MEA_acute_LDH: CCTE's Lactate Dehydrogenase Assay for Cytotoxicity in the Neural Acute Assay, Shafer Lab (AID 2284086).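 Note: active means LDH release rises above DMSO vehicle level.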 In a few lines:
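Medium from rat cortical neuron MEA cultures sampled right after the 40 min compound-exposure recording; released LDH measured by absorbance at 490 nm. Analyzed as signal gain relative to DMSO.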

The nature of assay [10]: CPHEA_Stoker_NIS_Cytotoxicity: Cytotoxicity Assessment for CPHEA's Radioactive Iodide Uptake (RAIU) Assay for Sodium/Iodide Symporter (NIS) Inhibition, Stoker and Laws Labs (AID 2283897). In a few lines:
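hNIS-HEK293T-EPA cells, human NIS expressed in HEK293T, treated 2 h with chemicals (0.001–100 uM, 0.5% final DMSO). ATP content read by CellTiter-Glo luminescence; loss of signal analysed relative to DMSO.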

The target in assay [11] is chimpanzee Androgen Receptor (AR), AR (gene 747460) (UniProt O97775). Briefly: NVS_NR_cAR: NovaScreen (NVS) Nuclear Receptor Binding Assay for chimpanzee Androgen Receptor (AR) (AID 2283346).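 Note: radioligand displacement from AR measured by scintillation counting in a cell-free assay.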 In a few lines:
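Radioligand binding to chimpanzee AR expressed in Sf9/Sf21 cells, cell-free, measured 72 h after dosing by lysate-based scintillation counting. Loss of signal vs DMSO; initial duplicate screen at 25 uM, actives retested in concentration series.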

The target in assay [12] is human CYP2D6, CYP2D6 (gene 1565) (UniProt P10635). Briefly: NVS_ADME_hCYP2D6: NovaScreen (NVS) CYP450-related Enzyme Activity (ADME) Assay for human CYP2D6 (AID 2283107). In a few lines: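 Fluorescence readout of recombinant CYP2D6 (insect-cell derived) activity after 1 h incubation with test chemical. Acetonitrile served as baseline, loss-of-signal direction. Single-concentration duplicate screening at 10 uM preceded concentration-response retesting.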

Assay [13] addresses Muscarinic acetylcholine receptor M2 (Homo sapiens) (UniProt P08172). Description: NVS_GPCR_hM2: NovaScreen (NVS) G Protein-Coupled Receptor Assay for human Muscarinic, M2 Receptor (AID 2283273). The method in brief:
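Radioligand displacement on human M2 receptor membranes from CHO cells, 1 h incubation, filtration with scintillation counting. Primary screen in duplicate at 25 uM; actives retested in concentration series; loss of signal fitted versus DMSO.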

Assay [14] deals with human Dopamine Transporter (DAT), SLC6A3 (gene 6531) (UniProt Q01959). Briefly: NVS_TR_hDAT: NovaScreen (NVS) Transporter Assay for human Dopamine Transporter (DAT) (AID 2283374).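 Note: activity means loss of bound radioligand signal relative to DMSO.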 The method in brief:
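Cell-free radioligand displacement binding at human DAT, 1 h after dosing, with filtration and scintillation counting. Primary screen in duplicate at 25 uM, actives then in concentration series. Loss of bound signal versus DMSO scored.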

Assay [15] concerns the target Bile acid receptor (Homo sapiens) (UniProt Q96RI1). Description: ATG_IR1_CIS: Attagene CIS-FACTORIAL HepG2 Assay for human Nuclear Receptor Subfamily 1 Group H Member 4 (NR1H4), IR1 submotif (AID 2282946; active = hit-call score of the fitted dose curve at least 0.9, where 1 is the maximum; inactive = score below 0.9). The note with it: IR1 reporter transcription, actives raise or lower the signal. In a few lines: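 HepG2 cells transiently transfected with multiple cis-promoter-driven reporter units to measure endogenous transcription factor activity; 24 h exposure. Reporter mRNA read by RT-PCR, FAM labelling, HpaI digestion and capillary electrophoresis. Bidirectional fit versus DMSO.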

The target in assay [16] is bovine Estrogen Receptor (ER), ESR1 (gene 407238) (UniProt P49884). Description: NVS_NR_bER: NovaScreen (NVS) Nuclear Receptor Binding Assay for bovine Estrogen Receptor (ER) (AID 2283345).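 Note: actives lower the bound radioligand count which means they displace the ER ligand.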 The method in brief:
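Cell-free radioligand binding with bovine uterine membrane extracts, read 18 hours after dosing by scintillation counting. Loss of signal versus DMSO baseline indicates displacement. Primary screen run in duplicate at 25 uM, actives followed in concentration series.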

For assay [17], the target named is mouse Estrogen Receptor alpha (Era), Esr1 (gene 13982) (UniProt P19785). Description: NVS_NR_mERa: NovaScreen (NVS) Nuclear Receptor Binding Assay for mouse Estrogen Receptor alpha (Era) (AID 2283378).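 Note: hit means loss of bound radioligand signal relative to DMSO.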 In a few lines:
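Filter radiodetection of radioligand displacement from extracted receptor protein, measured 18 h post-dose. Single 25 uM concentration in duplicate initially, with concentration-series follow-up. Binding loss fitted relative to DMSO.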

This note sets out measurements from PubChem BioAssay (EPA / NIEHS).

Results filed as inconclusive are left out. The source made the active and inactive calls. Rule for the calls, unless noted: active = hit-call score of the fitted dose curve at least 0.9, where 1 is the maximum; inconclusive = response in the unintended direction; inactive = score below 0.9.

Sequence of Muscarinic acetylcholine receptor M2 (Homo sapiens) (P08172 whole entry, looked up): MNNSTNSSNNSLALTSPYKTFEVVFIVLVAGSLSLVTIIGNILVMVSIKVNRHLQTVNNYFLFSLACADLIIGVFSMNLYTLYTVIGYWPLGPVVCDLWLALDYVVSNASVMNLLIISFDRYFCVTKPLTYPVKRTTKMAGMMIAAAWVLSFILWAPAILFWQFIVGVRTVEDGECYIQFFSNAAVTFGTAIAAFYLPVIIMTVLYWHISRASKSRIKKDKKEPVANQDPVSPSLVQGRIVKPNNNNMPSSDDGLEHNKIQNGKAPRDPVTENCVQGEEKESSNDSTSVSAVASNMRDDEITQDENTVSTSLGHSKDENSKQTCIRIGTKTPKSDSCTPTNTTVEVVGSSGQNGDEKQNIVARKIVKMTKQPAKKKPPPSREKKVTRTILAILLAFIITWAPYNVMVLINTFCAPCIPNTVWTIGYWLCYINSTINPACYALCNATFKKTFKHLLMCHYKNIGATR
Sequence of chimpanzee Androgen Receptor (AR), AR (gene 747460) (O97775 whole entry, looked up): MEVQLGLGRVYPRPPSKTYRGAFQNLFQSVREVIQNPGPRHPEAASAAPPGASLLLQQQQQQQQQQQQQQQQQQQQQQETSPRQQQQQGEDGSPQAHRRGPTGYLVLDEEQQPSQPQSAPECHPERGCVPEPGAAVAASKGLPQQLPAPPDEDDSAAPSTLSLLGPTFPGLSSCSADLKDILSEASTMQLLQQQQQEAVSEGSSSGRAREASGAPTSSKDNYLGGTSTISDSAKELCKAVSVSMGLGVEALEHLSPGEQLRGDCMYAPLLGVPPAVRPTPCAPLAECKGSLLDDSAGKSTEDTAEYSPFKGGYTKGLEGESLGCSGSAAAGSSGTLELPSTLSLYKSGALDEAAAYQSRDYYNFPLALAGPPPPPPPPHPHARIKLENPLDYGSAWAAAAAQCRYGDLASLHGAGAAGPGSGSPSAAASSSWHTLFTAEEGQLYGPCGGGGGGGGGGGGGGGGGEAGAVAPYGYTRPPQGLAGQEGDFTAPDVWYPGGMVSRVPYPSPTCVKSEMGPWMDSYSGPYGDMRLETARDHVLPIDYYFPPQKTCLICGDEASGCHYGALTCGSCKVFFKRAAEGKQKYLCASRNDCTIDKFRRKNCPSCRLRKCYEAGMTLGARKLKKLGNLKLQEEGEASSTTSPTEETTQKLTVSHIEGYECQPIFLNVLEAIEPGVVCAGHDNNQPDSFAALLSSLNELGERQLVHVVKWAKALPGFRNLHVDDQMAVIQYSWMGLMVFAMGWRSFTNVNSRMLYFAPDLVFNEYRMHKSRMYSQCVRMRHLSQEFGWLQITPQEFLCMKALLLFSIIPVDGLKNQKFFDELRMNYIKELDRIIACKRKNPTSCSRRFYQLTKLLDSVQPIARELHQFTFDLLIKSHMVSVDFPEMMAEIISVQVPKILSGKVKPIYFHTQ
Sequence of human Ephrin type-A Receptor 1 (EphA1), EPHA1 (gene 2041) (P21709 whole entry, looked up): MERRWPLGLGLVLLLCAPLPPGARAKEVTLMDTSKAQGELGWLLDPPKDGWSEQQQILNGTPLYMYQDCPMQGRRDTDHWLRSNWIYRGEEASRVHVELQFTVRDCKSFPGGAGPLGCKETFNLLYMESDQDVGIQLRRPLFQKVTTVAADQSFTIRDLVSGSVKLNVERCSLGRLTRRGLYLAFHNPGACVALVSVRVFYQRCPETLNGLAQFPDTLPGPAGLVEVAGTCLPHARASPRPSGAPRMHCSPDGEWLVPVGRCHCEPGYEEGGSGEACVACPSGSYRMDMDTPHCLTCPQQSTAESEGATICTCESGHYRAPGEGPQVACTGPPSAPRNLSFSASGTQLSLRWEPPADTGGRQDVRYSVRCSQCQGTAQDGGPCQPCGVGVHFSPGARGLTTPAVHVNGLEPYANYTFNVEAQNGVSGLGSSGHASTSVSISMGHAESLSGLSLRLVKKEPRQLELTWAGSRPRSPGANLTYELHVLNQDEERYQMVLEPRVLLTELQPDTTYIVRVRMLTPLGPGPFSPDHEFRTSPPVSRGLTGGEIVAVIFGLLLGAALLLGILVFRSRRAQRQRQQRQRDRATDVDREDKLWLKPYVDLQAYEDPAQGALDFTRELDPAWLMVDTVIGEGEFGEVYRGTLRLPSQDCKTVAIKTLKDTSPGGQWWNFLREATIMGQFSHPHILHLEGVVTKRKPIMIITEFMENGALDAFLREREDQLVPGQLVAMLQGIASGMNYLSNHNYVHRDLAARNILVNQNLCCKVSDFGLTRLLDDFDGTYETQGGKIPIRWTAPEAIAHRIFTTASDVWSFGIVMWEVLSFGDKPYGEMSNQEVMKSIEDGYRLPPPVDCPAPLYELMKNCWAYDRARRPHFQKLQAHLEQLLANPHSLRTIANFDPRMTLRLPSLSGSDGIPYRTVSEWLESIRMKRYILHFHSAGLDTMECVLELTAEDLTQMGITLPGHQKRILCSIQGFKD
Sequence of human CYP2D6, CYP2D6 (gene 1565) (P10635 whole entry, looked up): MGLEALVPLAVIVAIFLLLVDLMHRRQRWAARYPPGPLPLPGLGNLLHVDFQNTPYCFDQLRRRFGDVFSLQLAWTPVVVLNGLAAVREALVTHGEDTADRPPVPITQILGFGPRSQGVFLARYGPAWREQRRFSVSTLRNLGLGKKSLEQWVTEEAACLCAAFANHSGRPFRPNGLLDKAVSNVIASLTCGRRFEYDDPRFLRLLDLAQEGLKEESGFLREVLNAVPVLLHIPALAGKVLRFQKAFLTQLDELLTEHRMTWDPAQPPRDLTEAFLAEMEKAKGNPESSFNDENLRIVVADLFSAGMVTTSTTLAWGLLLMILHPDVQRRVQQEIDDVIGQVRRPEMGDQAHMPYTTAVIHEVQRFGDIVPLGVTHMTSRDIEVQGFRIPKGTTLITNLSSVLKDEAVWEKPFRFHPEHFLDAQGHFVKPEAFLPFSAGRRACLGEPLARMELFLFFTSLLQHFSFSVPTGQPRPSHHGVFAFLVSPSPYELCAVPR
Sequence of human Dopamine Transporter (DAT), SLC6A3 (gene 6531) (Q01959 whole entry, looked up): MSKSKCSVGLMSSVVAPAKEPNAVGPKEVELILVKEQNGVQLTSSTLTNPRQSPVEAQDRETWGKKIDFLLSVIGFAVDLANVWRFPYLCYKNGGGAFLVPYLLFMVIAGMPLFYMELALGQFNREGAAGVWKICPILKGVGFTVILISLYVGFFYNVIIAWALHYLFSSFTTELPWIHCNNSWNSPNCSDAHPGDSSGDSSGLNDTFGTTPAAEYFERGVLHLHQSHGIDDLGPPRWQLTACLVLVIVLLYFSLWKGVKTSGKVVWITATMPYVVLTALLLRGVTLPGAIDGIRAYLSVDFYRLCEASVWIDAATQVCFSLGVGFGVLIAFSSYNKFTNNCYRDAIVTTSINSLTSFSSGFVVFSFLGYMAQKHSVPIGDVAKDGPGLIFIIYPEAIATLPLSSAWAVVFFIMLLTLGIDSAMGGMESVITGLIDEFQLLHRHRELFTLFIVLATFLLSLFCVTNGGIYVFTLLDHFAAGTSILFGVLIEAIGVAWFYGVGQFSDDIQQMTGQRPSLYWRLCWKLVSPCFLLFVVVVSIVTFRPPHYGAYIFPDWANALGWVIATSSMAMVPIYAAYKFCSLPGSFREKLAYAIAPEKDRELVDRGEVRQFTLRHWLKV
Sequence of human Peripheral-type Benzodiazepine Receptor (PBR), TSPO (gene 706) (P30536 whole entry, looked up): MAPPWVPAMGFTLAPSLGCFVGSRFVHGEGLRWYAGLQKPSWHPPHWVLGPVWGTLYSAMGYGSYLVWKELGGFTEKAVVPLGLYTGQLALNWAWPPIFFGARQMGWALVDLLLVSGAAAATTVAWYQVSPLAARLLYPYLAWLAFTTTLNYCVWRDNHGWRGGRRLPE
Sequence of Bile acid receptor (Homo sapiens) (Q96RI1 whole entry, looked up): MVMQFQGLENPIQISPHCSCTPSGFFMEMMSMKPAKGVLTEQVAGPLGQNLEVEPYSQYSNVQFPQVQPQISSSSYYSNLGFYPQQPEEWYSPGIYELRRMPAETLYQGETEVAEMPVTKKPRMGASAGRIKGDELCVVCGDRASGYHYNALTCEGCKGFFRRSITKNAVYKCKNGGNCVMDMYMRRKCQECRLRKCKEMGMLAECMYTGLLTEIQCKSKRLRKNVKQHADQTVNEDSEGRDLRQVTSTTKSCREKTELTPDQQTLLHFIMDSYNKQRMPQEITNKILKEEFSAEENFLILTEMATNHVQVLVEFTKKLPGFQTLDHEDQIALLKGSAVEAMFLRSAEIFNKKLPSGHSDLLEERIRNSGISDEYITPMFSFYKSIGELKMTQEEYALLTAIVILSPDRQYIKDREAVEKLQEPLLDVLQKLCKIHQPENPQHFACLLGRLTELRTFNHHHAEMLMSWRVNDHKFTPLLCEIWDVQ
Sequence of bovine Estrogen Receptor (ER), ESR1 (gene 407238) (P49884 whole entry, looked up): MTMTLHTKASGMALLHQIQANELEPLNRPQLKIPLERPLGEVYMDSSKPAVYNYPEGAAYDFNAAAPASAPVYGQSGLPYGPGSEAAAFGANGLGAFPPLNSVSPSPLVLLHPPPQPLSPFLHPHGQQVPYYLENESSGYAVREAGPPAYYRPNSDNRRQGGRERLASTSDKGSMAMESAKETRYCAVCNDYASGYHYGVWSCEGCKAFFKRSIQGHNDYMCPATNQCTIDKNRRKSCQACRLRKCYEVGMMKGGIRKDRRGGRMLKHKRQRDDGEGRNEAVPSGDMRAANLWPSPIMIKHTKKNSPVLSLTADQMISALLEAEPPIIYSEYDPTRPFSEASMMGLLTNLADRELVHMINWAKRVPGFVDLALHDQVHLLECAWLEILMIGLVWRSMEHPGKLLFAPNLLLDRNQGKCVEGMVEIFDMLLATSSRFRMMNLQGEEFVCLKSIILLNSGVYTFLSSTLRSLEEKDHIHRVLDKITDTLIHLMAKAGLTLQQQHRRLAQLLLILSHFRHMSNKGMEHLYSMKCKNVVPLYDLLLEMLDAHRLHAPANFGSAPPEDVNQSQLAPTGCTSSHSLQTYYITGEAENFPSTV
Sequence of rat Peripheral-type Benzodiazepine Receptor (PBR), Tspo (gene 24230) (P16257 whole entry, looked up): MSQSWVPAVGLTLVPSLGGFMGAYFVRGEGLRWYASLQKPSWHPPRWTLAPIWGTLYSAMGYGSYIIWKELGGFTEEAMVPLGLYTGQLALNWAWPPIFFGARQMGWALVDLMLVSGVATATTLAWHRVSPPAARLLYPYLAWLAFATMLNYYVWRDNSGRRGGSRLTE

For the molecule `COc1ccccc1OCC(O)CO` (stereo not drawn), the molecule was classed as inactive in assay [1].
On to `CN(C)c1ccc(C(c2ccccc2)c2ccc(N(C)C)cc2)cc1`, for which the AC50 in assay [2] is 2.78 µM (active); in [3] it was 25 µM (active).
Consider `CC1=NN(c2cc(Cl)c(S(=O)(=O)O)cc2Cl)C(=O)C1N=Nc1ccc(S(=O)(=O)O)cc1` (stereo not drawn), for which the molecule was classed as inactive in assay [4] and in assay [5]. The AC50 in the assay with SRD5A2 (gene 6716) is 10 µM (active).
For the molecule `CC1(C)S[C@@H]2[C@H](NC(=O)[C@H](N)c3ccccc3)C(=O)N2[C@H]1C(=O)O`, the result in assay [6], in assay [8] and in assay [9] was inactive. Further, the AC50 in assay [7] is 3.57 µM (active).
With `Cc1cccnc1`, the outcome in [10] was inactive.
Take `Cc1ccccc1S(N)(=O)=O`: the molecule was classed as inactive in [1]. For the same molecule, the concentration at half-maximal activity (AC50) in [11] is 1.88 µM (active).
With `Cc1cc(-n2nc3ccc(Cl)cc3n2)c(O)c(C(C)(C)C)c1`, in assay [11], the half-maximal activity concentration (AC50) is 0.741 µM (active).
As for `CN(C)CCC(c1ccc(Cl)cc1)c1ccccn1` (stereo not drawn), the AC50 was 5 µM (active) in [12]; 10.3 µM (active) in [13]; 2.54 µM (active) in [14]; 3.59 µM (active) in [6]; 22.8 µM (active) in assay [7]. The call in [9] was inactive.
Regarding `NC(N)=Nc1nc(CSCCC(N)=NS(N)(=O)=O)cs1`, the molecule was classed as inactive in assay [6], in assay [7], in [8] and in assay [9].
As to `CCCC(=O)OC/C=C(\C)CCC=C(C)C`, the outcome in assay [15] was inactive.
Take `CCCOCCC`: the call in assay [1] was inactive.
Turning to `Cc1cc2nc3c(=O)[nH]c(=O)nc-3n(C[C@H](O)[C@H](O)[C@H](O)CO)c2cc1C`, the call in assay [16], in assay [17], in [10], in assay [4] and in [5] was inactive. In addition, the AC50 in the assay with SRD5A2 (gene 6716) was 27.1 µM (active).
For the molecule `Clc1ccccn1`, in assay [1], the AC50 was 9.99 µM (active). For the same molecule, in assay [13], the call was inactive.
With `CCC(C)NC(N)=O` (stereo not drawn), the AC50 in assay [14] is 26.9 µM (active).
For the molecule `Cc1cc(O)cc(C)c1Cl`, the AC50 in assay [2] is 8.12 µM (active).
In the case of `C/C=C(\C)C(=O)OCC/C=C\CC`, the molecule was classed as inactive in assay [15].
For the molecule `CCCCCCCCCCCCCCCCCC[N+](C)(C)C`, the concentration at half-maximal activity (AC50) was 0.826 µM (active) in [12], 1.06 µM (active) in assay [13] and 2.52 µM (active) in [14].
For the molecule `O=C(OCc1ccccc1)c1ccccc1`, the result in [10] was inactive.
Regarding `COC(=O)/C=C\C(=O)OC`, the call in assay [11] was inactive.
`Sc1nc2ccccc2s1`: the AC50 in [12] was 3 µM (active).

One may read the AC50 as the midpoint of the concentration-response curve, whichever way the signal moves.
